Holding throughout (test): DAPPL (digital affinity profiling via proximity ligation, sequencing); 10 mM Tris-HCl pH 7.5, 50 mM NaCl, 1 mM DTT, 4% glycerol, room temperature, 30 min; GST-TFs on glutathione beads, 16-mer random dsDNA library, 0.1% formaldehyde crosslink after washing; high values mean tight binding
Holding throughout (conditions): protein: recombinant; tags: N-terminal GST; dsDNA, one strand shown

The target in experiment [1] is T1, FLI1 (Homo sapiens, UniProt Q01543 1-452).
T1 sequence: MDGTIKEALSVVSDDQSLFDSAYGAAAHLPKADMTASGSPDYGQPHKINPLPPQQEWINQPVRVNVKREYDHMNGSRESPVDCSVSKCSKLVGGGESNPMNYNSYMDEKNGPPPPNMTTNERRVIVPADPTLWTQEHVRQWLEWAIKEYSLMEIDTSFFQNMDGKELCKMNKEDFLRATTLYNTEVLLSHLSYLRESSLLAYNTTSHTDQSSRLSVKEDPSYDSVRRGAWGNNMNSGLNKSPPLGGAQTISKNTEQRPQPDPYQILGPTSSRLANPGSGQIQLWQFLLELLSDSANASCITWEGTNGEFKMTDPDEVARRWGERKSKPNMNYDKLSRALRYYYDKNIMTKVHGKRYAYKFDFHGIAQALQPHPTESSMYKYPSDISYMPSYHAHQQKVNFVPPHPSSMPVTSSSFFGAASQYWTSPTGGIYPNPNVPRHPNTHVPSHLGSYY
A digest of the protocol:
(§1)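 Each value of binding signal is a hexamer's read frequency for a factor divided by the same hexamer's frequency in the tag-only sample. Barcoded, bead-captured GST fusions of human transcription factors made in yeast were pooled with that sample and incubated with 200 nmole of a random double-stranded 16-mer DNA library in Tris/NaCl/DTT/glycerol buffer at room temperature for 30 min. Washing, 0.1% formaldehyde crosslinking, proximity ligation, PCR and Illumina NextSeq500 sequencing followed.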

The target in experiment [2] is T2, ELK1 (Homo sapiens, UniProt P19419 1-428).
T2 sequence: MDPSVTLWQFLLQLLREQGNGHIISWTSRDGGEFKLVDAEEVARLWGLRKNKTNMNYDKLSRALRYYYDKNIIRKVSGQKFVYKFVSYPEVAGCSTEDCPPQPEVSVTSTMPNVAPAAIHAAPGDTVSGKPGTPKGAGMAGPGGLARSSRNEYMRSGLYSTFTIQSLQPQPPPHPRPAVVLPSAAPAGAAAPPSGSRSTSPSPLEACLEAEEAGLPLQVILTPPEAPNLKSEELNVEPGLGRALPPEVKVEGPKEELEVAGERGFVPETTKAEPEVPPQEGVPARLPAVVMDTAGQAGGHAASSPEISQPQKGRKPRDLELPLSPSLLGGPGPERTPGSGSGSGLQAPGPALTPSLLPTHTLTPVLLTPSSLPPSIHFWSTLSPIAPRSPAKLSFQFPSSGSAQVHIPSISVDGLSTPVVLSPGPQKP
A digest of the protocol: as §1

In experiment [3] the target is T3, GABPA (Homo sapiens, UniProt Q06546 1-454).
T3 sequence: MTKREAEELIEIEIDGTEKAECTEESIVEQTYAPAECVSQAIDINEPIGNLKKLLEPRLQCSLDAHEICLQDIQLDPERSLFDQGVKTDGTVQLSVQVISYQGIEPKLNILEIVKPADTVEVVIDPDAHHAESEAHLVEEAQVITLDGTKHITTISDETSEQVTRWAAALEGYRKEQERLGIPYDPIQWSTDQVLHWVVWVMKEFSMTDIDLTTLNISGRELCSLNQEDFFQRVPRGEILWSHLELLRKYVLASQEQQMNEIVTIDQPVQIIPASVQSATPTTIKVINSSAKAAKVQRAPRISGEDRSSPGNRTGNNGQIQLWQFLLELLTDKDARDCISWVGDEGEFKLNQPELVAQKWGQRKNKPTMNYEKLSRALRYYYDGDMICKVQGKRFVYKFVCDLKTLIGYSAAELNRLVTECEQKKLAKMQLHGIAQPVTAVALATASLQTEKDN
A digest of the protocol:
as §1

Experiment [4] has as its target T4, ERG (Homo sapiens, UniProt P11308 1-479).
T4 sequence: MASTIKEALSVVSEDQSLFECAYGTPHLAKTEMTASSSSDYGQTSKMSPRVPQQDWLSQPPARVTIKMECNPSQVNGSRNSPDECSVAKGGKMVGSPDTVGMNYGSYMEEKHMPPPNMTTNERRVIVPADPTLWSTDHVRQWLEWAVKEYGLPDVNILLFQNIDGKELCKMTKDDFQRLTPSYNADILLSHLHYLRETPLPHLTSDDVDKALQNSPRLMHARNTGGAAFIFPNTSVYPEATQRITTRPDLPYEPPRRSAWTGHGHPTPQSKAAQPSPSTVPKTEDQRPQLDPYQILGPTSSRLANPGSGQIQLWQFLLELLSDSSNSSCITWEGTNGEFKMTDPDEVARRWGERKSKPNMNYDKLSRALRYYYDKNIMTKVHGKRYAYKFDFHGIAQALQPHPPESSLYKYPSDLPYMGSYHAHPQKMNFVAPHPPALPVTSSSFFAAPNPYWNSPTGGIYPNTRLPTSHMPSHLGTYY
A digest of the protocol: as §1

Experiment [5] addresses ELF1 (Homo sapiens, UniProt P32519 1-619). Put shortly: as §1
The target in experiment [6] is T5, EHF (Homo sapiens, UniProt Q9NZC4 1-300).
T5 sequence: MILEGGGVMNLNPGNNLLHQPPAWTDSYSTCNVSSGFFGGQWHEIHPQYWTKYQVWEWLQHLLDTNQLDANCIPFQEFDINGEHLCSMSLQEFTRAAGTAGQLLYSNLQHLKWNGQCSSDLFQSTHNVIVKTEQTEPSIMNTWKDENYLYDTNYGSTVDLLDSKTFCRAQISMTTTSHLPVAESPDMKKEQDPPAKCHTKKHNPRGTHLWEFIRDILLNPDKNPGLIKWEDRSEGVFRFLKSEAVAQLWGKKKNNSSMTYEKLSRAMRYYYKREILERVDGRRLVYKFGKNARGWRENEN
Put shortly:
as §1

Experiment [7] addresses SPIB (Homo sapiens, UniProt Q01892 1-262). Put shortly:
as §1

The target in experiment [8] is T6, ELK3 (Homo sapiens, UniProt P41970 1-407).
T6 sequence: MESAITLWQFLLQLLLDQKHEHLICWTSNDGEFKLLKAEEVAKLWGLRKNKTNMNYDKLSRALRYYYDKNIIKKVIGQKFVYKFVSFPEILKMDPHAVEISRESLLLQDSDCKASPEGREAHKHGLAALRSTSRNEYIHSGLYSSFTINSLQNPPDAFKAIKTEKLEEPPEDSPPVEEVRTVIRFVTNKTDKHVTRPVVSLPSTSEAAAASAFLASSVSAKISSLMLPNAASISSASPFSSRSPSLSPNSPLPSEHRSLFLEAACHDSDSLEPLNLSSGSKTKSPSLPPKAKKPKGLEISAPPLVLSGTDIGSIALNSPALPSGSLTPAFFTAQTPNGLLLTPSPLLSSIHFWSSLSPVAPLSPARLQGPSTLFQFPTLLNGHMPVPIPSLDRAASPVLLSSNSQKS
Put shortly: as §1

The target in experiment [9] is T7, FEV (Homo sapiens, UniProt Q99581 1-238).
T7 sequence: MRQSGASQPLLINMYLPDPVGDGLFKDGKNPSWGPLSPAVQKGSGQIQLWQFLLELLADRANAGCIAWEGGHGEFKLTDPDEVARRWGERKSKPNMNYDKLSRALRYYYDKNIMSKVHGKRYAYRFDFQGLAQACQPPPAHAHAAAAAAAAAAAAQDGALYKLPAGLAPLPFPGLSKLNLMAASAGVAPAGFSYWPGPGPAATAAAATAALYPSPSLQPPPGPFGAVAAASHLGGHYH
Put shortly: as §1

Experiment [10] concerns the target ETV5 (Homo sapiens, UniProt P41161 1-510). A digest of the protocol: as §1
The target in experiment [11] is T8, SPIC (Homo sapiens, UniProt Q8N5J4 1-248).
T8 sequence: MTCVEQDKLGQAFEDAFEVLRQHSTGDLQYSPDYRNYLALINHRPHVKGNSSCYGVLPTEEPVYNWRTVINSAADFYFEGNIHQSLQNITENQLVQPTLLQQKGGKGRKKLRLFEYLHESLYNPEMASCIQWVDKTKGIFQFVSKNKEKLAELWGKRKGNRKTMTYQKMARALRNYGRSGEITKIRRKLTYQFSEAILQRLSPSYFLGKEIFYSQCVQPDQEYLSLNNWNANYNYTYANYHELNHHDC
Put shortly: as §1

For experiment [12], the target named is ELF4 (Homo sapiens, UniProt Q99607 1-663). A digest of the protocol: as §1
The target in experiment [13] is T9, ELK4 (Homo sapiens, UniProt P28324-2 1-405).
T9 sequence: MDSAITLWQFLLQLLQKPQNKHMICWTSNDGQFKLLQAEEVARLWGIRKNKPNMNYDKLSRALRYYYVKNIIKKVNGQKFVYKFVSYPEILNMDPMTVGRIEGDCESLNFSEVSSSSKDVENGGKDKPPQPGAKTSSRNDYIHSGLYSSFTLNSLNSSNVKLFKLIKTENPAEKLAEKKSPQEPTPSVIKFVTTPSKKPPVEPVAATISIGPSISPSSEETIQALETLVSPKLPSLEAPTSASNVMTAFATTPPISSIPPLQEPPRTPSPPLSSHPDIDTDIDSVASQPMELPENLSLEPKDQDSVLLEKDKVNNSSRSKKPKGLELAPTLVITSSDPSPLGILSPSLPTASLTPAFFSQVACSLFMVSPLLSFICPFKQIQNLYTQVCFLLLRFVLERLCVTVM
Put shortly:
as §1

In experiment [14] the target is T10, ETV2 (Homo sapiens, UniProt O00321 1-342).
T10 sequence: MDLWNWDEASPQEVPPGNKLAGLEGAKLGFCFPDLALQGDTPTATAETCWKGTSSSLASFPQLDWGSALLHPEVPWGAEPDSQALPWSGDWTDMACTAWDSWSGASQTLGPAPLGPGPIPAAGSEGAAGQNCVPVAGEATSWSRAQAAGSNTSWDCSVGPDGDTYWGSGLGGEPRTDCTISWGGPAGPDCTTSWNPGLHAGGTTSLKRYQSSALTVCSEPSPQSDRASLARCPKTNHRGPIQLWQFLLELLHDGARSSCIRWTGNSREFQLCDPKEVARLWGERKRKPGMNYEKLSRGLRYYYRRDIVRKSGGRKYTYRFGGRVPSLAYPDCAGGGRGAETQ
Put shortly:
as §1

Experiment [15] has as its target T11, ELF3 (Homo sapiens, UniProt P78545 1-371).
T11 sequence: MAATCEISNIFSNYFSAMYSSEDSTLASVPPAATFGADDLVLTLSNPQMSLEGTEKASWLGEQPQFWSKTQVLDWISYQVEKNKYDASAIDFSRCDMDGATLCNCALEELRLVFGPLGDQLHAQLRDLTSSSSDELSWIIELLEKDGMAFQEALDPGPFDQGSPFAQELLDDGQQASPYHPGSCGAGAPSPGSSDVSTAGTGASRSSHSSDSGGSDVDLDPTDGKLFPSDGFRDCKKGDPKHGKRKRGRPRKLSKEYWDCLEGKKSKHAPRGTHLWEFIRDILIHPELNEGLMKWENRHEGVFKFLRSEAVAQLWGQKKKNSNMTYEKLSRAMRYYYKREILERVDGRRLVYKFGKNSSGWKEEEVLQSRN
Put shortly: as §1

For experiment [16], the target named is CRX (Homo sapiens, UniProt O43186 1-299). A digest of the protocol: as §1
The target in experiment [17] is ETV1 (Homo sapiens, UniProt P50549 1-477). Put shortly: as §1
In experiment [18] the target is SPI1 (Homo sapiens, UniProt P17947 1-270). A digest of the protocol:
as §1

ELF4, sequence (Q99607 whole entry): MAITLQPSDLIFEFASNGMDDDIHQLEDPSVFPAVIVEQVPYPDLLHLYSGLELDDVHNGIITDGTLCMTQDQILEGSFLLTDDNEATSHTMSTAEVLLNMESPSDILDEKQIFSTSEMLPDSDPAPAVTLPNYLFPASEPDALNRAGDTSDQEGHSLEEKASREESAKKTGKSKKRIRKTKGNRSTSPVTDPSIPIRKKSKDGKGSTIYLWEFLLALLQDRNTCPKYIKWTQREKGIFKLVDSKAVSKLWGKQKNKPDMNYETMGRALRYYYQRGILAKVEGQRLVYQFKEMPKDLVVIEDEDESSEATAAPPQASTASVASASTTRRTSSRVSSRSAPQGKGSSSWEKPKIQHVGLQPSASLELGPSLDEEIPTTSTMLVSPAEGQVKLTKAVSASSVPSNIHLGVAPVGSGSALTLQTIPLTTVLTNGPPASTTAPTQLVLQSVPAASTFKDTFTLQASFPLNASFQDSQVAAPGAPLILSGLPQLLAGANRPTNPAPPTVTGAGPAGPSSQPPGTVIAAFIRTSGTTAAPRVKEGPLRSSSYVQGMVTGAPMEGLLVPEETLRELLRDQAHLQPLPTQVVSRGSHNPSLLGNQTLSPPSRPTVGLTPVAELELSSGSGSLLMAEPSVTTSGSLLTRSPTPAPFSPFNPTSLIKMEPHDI
ETV1, sequence (P50549 whole entry): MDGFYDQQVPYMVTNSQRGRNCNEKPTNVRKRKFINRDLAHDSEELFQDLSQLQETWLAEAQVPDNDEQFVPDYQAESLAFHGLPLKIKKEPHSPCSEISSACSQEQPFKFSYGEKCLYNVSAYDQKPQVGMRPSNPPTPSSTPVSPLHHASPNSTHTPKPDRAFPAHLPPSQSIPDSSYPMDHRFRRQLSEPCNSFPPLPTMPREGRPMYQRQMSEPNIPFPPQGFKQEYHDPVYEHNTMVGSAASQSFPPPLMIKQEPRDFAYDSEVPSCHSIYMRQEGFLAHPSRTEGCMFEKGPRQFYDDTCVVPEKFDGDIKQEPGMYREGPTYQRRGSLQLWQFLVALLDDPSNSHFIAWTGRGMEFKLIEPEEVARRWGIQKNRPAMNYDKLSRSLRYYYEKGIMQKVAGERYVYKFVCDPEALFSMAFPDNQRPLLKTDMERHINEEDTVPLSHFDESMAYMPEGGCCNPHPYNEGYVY
ETV5, sequence (P41161 whole entry): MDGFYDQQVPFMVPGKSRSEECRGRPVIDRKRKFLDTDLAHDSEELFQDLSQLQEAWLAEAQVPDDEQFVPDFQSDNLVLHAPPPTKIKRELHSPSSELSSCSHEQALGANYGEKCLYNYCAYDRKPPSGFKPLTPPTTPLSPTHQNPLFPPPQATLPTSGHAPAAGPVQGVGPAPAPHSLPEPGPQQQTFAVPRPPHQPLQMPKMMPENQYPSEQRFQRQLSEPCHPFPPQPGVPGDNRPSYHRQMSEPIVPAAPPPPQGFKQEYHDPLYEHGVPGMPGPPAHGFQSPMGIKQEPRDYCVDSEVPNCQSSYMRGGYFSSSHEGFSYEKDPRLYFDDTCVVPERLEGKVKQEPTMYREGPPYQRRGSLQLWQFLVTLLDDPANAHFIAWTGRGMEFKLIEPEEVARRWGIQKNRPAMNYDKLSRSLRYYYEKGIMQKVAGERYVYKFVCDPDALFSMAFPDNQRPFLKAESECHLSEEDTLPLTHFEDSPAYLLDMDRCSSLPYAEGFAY
CRX, sequence (O43186 whole entry): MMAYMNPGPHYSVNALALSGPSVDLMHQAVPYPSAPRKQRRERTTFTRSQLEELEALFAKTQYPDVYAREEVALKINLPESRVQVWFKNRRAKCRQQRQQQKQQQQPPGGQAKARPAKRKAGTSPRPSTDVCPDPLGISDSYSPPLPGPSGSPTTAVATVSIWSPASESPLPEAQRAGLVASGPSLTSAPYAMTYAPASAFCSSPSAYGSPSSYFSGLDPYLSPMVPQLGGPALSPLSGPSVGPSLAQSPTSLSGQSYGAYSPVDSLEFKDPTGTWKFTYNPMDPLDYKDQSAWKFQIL
ELF1, sequence (P32519 whole entry): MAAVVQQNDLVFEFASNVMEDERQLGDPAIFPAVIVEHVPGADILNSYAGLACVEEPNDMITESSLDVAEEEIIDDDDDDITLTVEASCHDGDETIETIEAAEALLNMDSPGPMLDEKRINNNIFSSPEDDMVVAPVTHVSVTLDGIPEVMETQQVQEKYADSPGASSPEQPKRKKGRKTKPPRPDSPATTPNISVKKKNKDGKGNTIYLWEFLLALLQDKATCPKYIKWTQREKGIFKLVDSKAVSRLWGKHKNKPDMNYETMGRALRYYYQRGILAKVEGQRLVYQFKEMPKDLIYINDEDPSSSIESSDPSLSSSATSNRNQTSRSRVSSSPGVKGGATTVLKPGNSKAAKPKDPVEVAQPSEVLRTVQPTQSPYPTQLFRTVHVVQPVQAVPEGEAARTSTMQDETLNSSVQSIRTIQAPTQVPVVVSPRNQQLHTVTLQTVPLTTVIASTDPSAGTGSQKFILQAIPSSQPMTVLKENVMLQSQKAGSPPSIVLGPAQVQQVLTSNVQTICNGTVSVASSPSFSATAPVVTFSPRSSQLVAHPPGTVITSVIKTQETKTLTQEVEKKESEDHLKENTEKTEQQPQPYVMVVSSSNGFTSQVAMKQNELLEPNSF
SPIB, sequence (Q01892 whole entry): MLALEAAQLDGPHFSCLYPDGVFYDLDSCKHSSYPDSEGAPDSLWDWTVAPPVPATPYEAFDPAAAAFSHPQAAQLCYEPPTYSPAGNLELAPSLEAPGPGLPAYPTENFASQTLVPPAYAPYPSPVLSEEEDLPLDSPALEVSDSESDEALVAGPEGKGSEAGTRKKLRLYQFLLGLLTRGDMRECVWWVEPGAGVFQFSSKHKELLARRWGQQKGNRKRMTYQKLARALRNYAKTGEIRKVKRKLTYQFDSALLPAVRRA

Consider GTAATG, for which the binding signal in experiment [1] is 1.07 fold enrichment (6-mer frequency, TF over GST control); in experiment [2], 1.07 fold enrichment (6-mer frequency, TF over GST control); in experiment [3] it was 1.16 fold enrichment (6-mer frequency, TF over GST control); in experiment [4], 1.05 fold enrichment (6-mer frequency, TF over GST control); in experiment [5] it was 1.11 fold enrichment (6-mer frequency, TF over GST control); in [6] it was 1.12 fold enrichment (6-mer frequency, TF over GST control). The binding signal is 1.06 fold enrichment (6-mer frequency, TF over GST control) in experiment [7]; 1.03 fold enrichment (6-mer frequency, TF over GST control) in [8]; 1.03 fold enrichment (6-mer frequency, TF over GST control) in [9]; 1.09 fold enrichment (6-mer frequency, TF over GST control) in [10]; 1.02 fold enrichment (6-mer frequency, TF over GST control) in experiment [11]; 1.08 fold enrichment (6-mer frequency, TF over GST control) in [12]. Besides, the binding signal is 1.09 fold enrichment (6-mer frequency, TF over GST control) in experiment [13]; 1.04 fold enrichment (6-mer frequency, TF over GST control) in [14]; 1.14 fold enrichment (6-mer frequency, TF over GST control) in experiment [15]; 1 fold enrichment (6-mer frequency, TF over GST control) in experiment [16]; 1.22 fold enrichment (6-mer frequency, TF over GST control) in experiment [17].
In the case of TCAGCA, the binding signal in [1] was 1.08 fold enrichment (6-mer frequency, TF over GST control); in experiment [2] it was 1.02 fold enrichment (6-mer frequency, TF over GST control); in [3], 1.06 fold enrichment (6-mer frequency, TF over GST control); in [5] it was 1.04 fold enrichment (6-mer frequency, TF over GST control); in [6], 1.09 fold enrichment (6-mer frequency, TF over GST control); in experiment [18] it was 1.02 fold enrichment (6-mer frequency, TF over GST control). In addition, the binding signal was 1.01 fold enrichment (6-mer frequency, TF over GST control) in [7]; 1.07 fold enrichment (6-mer frequency, TF over GST control) in experiment [8]; 1.02 fold enrichment (6-mer frequency, TF over GST control) in experiment [9]; 1.05 fold enrichment (6-mer frequency, TF over GST control) in [10]; 1.1 fold enrichment (6-mer frequency, TF over GST control) in [11]; 1.1 fold enrichment (6-mer frequency, TF over GST control) in [12]. In addition, the binding signal is 1 fold enrichment (6-mer frequency, TF over GST control) in experiment [13]; 1.04 fold enrichment (6-mer frequency, TF over GST control) in experiment [14]; 1.08 fold enrichment (6-mer frequency, TF over GST control) in experiment [15]; 1.01 fold enrichment (6-mer frequency, TF over GST control) in experiment [16]; 1.11 fold enrichment (6-mer frequency, TF over GST control) in [17].

The record behind these values is paper PMC7862700, “An all-to-all approach to the identification of sequence-specific readers for epigenetic DNA modifications on cytosine”.
